Experimental data: PubChem BioAssay AID1446 (The Scripps Research Institute Molecular Screening Center, 2008)
Hit rate of the full screen: of about 220,000 compounds, about 2,400 (1.1%) were called active.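 How the source made its calls: active means inhibition above the campaign mean plus 3 SD over all tested compounds (cut at about 24% in these data); inactive means the rest.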 For the sample, actives were picked, then their nearest neighbours and some compounds at random.

Assay: reduced viability of JAK2V617F-dependent Ba/F3 cells, primary screen, JAK2V617F inhibitor project, cell-based, Ba/F3 EpoR-JAK2V617F, luminescence (AID 1446);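 further: cytokine-independent growth of Ba/F3 cells driven by EpoR plus mutant JAK2; 0% = DMSO-treated cells and 100% = JAK inhibitor I control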
Conditions: ATP luminescence, at 5.6 µM, stronger effect = higher value

Structure (SMILES)	inhibition
COc1ccc(C(=O)NNC(=S)NC(=O)c2ccccc2[N+](=O)[O-])cc1	0.22% (inactive)
COc1ccc(-c2csc(NC3OC(=O)c4ccccc43)n2)cc1 (stereo unspecified)	11.9% (inactive)
Cc1ccc(-c2cnc(NC(=O)CCC(=O)N(C)Cc3ccccc3)n2C)cc1	40.1% (active)
CCC1(C(=O)c2ccccc2)C(c2cccc([N+](=O)[O-])c2)C1(C(=O)OC)C(=O)OC (stereo unspecified)	-2.96% (inactive)
COc1ccc(Cn2c(=O)cc(C)[nH]c2=S)cc1	2.03% (inactive)
COc1ccc(NS(=O)(=O)c2ccc(Oc3c(C#N)cccc3C#N)cc2)cc1	40.8% (active)
Cn1c(-c2ccc(F)cc2)cnc1SCC(=O)NNC(=O)Cc1ccccc1	0.3% (inactive)
O=C(NNC(=O)c1ccccc1[N+](=O)[O-])Nc1ccccc1C(F)(F)F	-0.76% (inactive)
Cc1ccc(NC(=O)CN(C)Cc2ccc(F)cc2)c([N+](=O)[O-])c1	-2.86% (inactive)
CCN1CCN(CCNC(=O)c2ccc(/C=C3/Sc4ccccc4N(Cc4cccc(C)c4)C3=O)cc2)CC1	4.4% (inactive)
O=c1oc2ccccc2cc1-c1csc(Nc2ccc(O)cc2)n1	70.4% (active)
CCC1CCCCN1CCCNC(=O)Cn1nc(-c2ccccc2)ccc1=O (stereo unspecified)	-2.73% (inactive)
CSc1sc(C(=O)NC(=O)NCc2cccnc2)c(C)c1-c1ccon1	-1.98% (inactive)
O=C(NNc1ccccn1)c1ccc(Cl)nc1	-0.88% (inactive)
Cc1cc2oc(C(=O)Nc3c(C)n(C)n(-c4ccccc4)c3=O)c(C)c2cc1Cl	-1.25% (inactive)
CN(C(=O)CSc1nnc(-c2n[nH]c3ccccc23)o1)c1ccccc1	2.55% (inactive)
CCOc1cccc(-n2nnnc2-c2ccc(OC)cc2)c1	62.5% (active)
CC(C)(C)NC(=O)c1ccc(Cn2cc(C(F)(F)F)ccc2=O)cc1	0.95% (inactive)
Nn1c(SCc2ccccc2)nnc1C1CCCCC1	-0.47% (inactive)
Cc1ccc(O)c(CCc2ccccc2)n1	-4.38% (inactive)
COc1ccc(N(C(=O)c2ccc(C)cc2)S(=O)(=O)c2cccs2)cc1	0.51% (inactive)
CN(C)c1ccc(/C=N/N(Cc2ccccc2)c2ccccc2)cc1	3.41% (inactive)
CCc1ccc(CN(C)Cc2nc(Cc3ccccc3)no2)nc1	1.45% (inactive)
COc1ccc(Nc2cc(Cl)ccc2C(=O)O)cn1	-1.48% (inactive)

Structure (SMILES)	inhibition
CC(C)(C)OC(=O)NCCCCCC(=O)N/N=C/c1coc2ccccc2c1=O	0.8% (inactive)
COc1ccc(-c2cc(C(=O)NCc3ccco3)no2)cc1OC	-1.88% (inactive)
COc1ccc(CS(=O)/C(Cl)=C(/Cl)C(=O)Nc2ccc(OC)nc2)cc1 (stereo unspecified)	101% (active)
CCC(=O)Nc1ccc2c(c1)nc(CCN1CCN(C)CC1)n2C	0.28% (inactive)
O=c1[nH]c2ccccc2s1	1.22% (inactive)
Cn1cc(C(=O)NCc2ccccc2F)cn1	-6.67% (inactive)
CCCNc1c(N)c(=O)c1=O	1.36% (inactive)
COc1ccc2nc(SCc3ccccc3)nc(C)c2c1	2.96% (inactive)
CC[C@H]1CN2CCc3cc(OC)c(OC)cc3[C@@H]2C[C@@H]1C[C@H]1NCCc2cc(OC)c(OC)cc21	101% (active)
CCOC(=O)NC(=O)/C(C#N)=C\c1ccccc1	1.65% (inactive)
COc1ccc(/C=N/OCC(=O)N(Cc2ccccc2)c2ccccc2C(=O)O)cc1	-2.1% (inactive)
Cc1ccc(NC(=O)CC2S/C(=N/N=C3\CCCc4ccccc43)NC2=O)cc1 (stereo unspecified)	-2.25% (inactive)
CCCCOc1ccc(NC(=O)[C@@H]2CCCN2C(=O)C2CCN(S(=O)(=O)c3ccc(C)cc3)CC2)cc1	1.1% (inactive)
Cc1onc(C(=O)NN)c1-c1csc(COc2ccccc2)n1	3.97% (inactive)
Cc1ccc(CNC(=O)C2CC(c3ccccc3[N+](=O)[O-])=NO2)o1 (stereo unspecified)	-5.08% (inactive)
C/C(=N/NC(=O)CN1CCN(S(=O)(=O)c2ccc(Br)cc2)CC1)c1ccncc1	-1.23% (inactive)
O=C(c1ccc(=O)oc1)N1CCC(C(O)(c2ccccc2)c2ccccc2)CC1	2.85% (inactive)
COCCCNC(=O)C1CCN(c2ccc(N3CCOCC3)nn2)CC1	-2.04% (inactive)
CC1CCCCN1S(=O)(=O)c1ccc(S(=O)(=O)N(CC(=O)Nc2ccccc2)Cc2cccs2)cc1 (stereo unspecified)	-2.37% (inactive)
CC(NC(=O)c1cccc2ccccc12)c1ccc2c(c1)CCCC2 (stereo unspecified)	64.5% (active)
CCCc1nc2ccccc2c(=O)n1NC(=O)c1c(O)c2ccccc2[nH]c1=O	6.3% (inactive)
COc1ccc(C2C(C(C)=O)=C(O)C(=O)N2CCc2c[nH]c3ccccc23)cc1 (stereo unspecified)	-3.16% (inactive)
CC(CNS(=O)(=O)c1ccc(Br)cc1)CN(C)C (stereo unspecified)	-1.94% (inactive)
CC(C)(C)C(=O)OCc1nc(-c2ccc(O)c(O)c2)cs1	83.4% (active)

Structure (SMILES)	inhibition
Cc1coc(C)c1C(=O)CC1(O)C(=O)N(C)c2ccc(Cl)cc21 (stereo unspecified)	2.68% (inactive)
CCC(C)C(=O)Nc1cc([N+](=O)[O-])ccc1Cl (stereo unspecified)	-3.84% (inactive)
Nc1ccc(Oc2ccc(Cl)cc2)cc1	7.34% (inactive)
CC(C)CNC(=O)COC(=O)/C=C/c1ccco1	-3.59% (inactive)
COc1ccc2nc(Nc3nc4ccc(NC(C)=O)cc4s3)sc2c1	-4.43% (inactive)
Cn1c(=O)c2c(nc(NCCc3ccccc3)n2Cc2ccccc2)n(C)c1=O	1.54% (inactive)
CC(C)(C)c1ccc(C(=O)NCCn2c(N)c(C#N)c3nc4ccccc4nc32)cc1	1.57% (inactive)
Cc1ccc(O)c(CNc2nc3ccccc3n2C)c1	1.4% (inactive)
Cc1ccc(-c2c[n+](CC(=O)Nc3ccccc3)c3n2CCC3)cc1	-4.7% (inactive)
Cc1ccc(NC(=S)N(CCN2CCCCC2)Cc2ccco2)cc1C	-2.95% (inactive)
CCOC(=O)N1CCN(C(=O)C2CCN(c3ncnc4c3sc3cccc(F)c34)CC2)CC1	43.9% (active)
Nc1cccc(CCc2nc3ccccc3[nH]2)c1	-1.26% (inactive)
COCCOC(=O)C1=C(C)NC(=O)CC1c1cc2c(cc1Br)OCO2 (stereo unspecified)	1.76% (inactive)
Cc1cc([N+](=O)[O-])ccc1NC(=O)c1ccc(NC(=O)C(C)C)cc1	0.7% (inactive)
CN(Cc1ccc2nsnc2c1)Cc1nc(Cc2cccc(F)c2)no1	47.5% (active)
CC(=O)Nc1nc2ccccc2n1Cc1ccc(C)cc1	-2.63% (inactive)
Cc1nnsc1C(=O)NCc1c(F)cccc1Cl	1.93% (inactive)
O=C(CCN1CCCCC1)N=Nc1c(O)[nH]c2ccccc12	1.24% (inactive)
CCCCN1C(=O)/C(=C(/C#N)C(N)=O)c2ccccc21	-3.07% (inactive)
Clc1ccc(C[n+]2cc(-c3ccc(Cl)cc3)n3c2CCC3)cc1	50.1% (active)
COc1ccccc1CNC(=O)CNC(=O)c1cn(-c2ccccc2OC)c(=O)c2ccccc12	-3.01% (inactive)
COc1ccc(Cn2c(-c3ccc(Cl)cc3)c[n+]3ccccc23)cc1	88.9% (active)
Cc1ccc(-c2cc(=O)c3ccc(Cl)cc3[nH]2)cc1	-3.39% (inactive)
CC(C)CN1CCNC(=O)C1CC(=O)N(C)CC1CCOCC1 (stereo unspecified)	-1.14% (inactive)

Structure (SMILES)	inhibition
CCN(CC)c1ccc(NC(=O)c2ccc(Cl)nc2)cc1	81.4% (active)
CC(=O)Nc1ccc(/C(C)=N/NC(=O)CN(c2ccccc2Br)S(C)(=O)=O)cc1	-0.87% (inactive)
CCCC(=O)Nc1nc2ccc(NC(=O)c3c(F)c(F)c(OC)c(F)c3F)cc2s1	81.8% (active)
CC(=O)c1ccc(N2CCN(S(=O)(=O)c3c(C)[nH]c(=O)[nH]c3=O)CC2)cc1	2% (inactive)
Cc1ccc(S(=O)(=O)N2CCOCC2)cc1C(=O)OC1CCCCC1=O (stereo unspecified)	0.06% (inactive)
CCOC(=O)C(Sc1ncc(C#N)c(N)n1)C(C)C (stereo unspecified)	-2.24% (inactive)
O=C(C[n+]1cc(-c2ccc(Cl)c(Cl)c2)n2c1CCC2)c1cccs1	4.8% (inactive)
Cc1c(CCC(=O)O)c(=O)oc2cc3occ(-c4ccccc4)c3cc12	2.82% (inactive)
COC(=O)COc1cccc2c(=O)n(CC(=O)NCc3ccccc3)ccc12	58.8% (active)
COc1ccc(N2CCN(C(=O)CCSCc3ccccc3F)CC2)cc1	-2.23% (inactive)
Cc1onc(-c2ccc(Cl)cc2)c1-c1ccnn1S(=O)(=O)c1ccc(Cl)cc1	-1.9% (inactive)
CC#CC[N+](C)(C)CCCCCC	35.9% (active)
Cn1c(SCC(=O)Nc2ccc(Cl)cc2)nc(O)cc1=O	-1.33% (inactive)
O=C(O)/C=C/c1ccc2c(c1)OCCO2	0.26% (inactive)
CCc1cccc(NC(=O)CCNS(=O)(=O)c2cccc3nonc23)c1	-3.57% (inactive)
Cc1cc(C)c(NC(=S)N2CCCC2C(=O)O)c(C)c1 (stereo unspecified)	-0.43% (inactive)
CCOc1cc(/C=C2/C(=N)N3OC(C)=CC3=NC2=O)ccc1OC	1.56% (inactive)
O=C(Cc1ccc2c(c1)CCCC2)Nc1ccccc1Cl	3.77% (inactive)
CN(CC(=O)Nc1cccc(F)c1)CC(=O)Nc1cccc([N+](=O)[O-])c1	1.69% (inactive)
O=C(N/N=C/c1coc2ccccc2c1=O)c1cc2ccccc2o1	2.09% (inactive)
Cc1ccc2nc(C)c3c(c2c1)N(c1ccccc1)CC3	19.9% (inactive)
C=CC[n+]1c(-c2ccc(C)cc2)csc1NNC(=O)Nc1ccccc1	37.6% (active)
CCCCNc1nc2c(c(=O)n(C)c(=O)n2C)n1Cc1cccc(OC)c1	52.4% (active)
COc1cccc(-n2c(=O)c3c(C)c(C(=O)N(C)C)sc3n(CC(=O)NCCc3ccc(OC)c(OC)c3)c2=O)c1	3.31% (inactive)
